FAS-TE inh: FAS thioesterase (human) inhibition; recombinant FAS-TE, OMFH fluorogenic substrate, fluorescence endpoint; inhibition, % at 15 µM; 360,000 compounds, 0.67% hits; AID 602261;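 active means compounds whose normalised, plate-corrected inhibition of enzyme fluorescence in the single-dose primary screen is 50% or more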;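 further: 0% = DMSO with enzyme and 100% = substrate without enzyme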
Target sequence (P49327 whole entry, looked up): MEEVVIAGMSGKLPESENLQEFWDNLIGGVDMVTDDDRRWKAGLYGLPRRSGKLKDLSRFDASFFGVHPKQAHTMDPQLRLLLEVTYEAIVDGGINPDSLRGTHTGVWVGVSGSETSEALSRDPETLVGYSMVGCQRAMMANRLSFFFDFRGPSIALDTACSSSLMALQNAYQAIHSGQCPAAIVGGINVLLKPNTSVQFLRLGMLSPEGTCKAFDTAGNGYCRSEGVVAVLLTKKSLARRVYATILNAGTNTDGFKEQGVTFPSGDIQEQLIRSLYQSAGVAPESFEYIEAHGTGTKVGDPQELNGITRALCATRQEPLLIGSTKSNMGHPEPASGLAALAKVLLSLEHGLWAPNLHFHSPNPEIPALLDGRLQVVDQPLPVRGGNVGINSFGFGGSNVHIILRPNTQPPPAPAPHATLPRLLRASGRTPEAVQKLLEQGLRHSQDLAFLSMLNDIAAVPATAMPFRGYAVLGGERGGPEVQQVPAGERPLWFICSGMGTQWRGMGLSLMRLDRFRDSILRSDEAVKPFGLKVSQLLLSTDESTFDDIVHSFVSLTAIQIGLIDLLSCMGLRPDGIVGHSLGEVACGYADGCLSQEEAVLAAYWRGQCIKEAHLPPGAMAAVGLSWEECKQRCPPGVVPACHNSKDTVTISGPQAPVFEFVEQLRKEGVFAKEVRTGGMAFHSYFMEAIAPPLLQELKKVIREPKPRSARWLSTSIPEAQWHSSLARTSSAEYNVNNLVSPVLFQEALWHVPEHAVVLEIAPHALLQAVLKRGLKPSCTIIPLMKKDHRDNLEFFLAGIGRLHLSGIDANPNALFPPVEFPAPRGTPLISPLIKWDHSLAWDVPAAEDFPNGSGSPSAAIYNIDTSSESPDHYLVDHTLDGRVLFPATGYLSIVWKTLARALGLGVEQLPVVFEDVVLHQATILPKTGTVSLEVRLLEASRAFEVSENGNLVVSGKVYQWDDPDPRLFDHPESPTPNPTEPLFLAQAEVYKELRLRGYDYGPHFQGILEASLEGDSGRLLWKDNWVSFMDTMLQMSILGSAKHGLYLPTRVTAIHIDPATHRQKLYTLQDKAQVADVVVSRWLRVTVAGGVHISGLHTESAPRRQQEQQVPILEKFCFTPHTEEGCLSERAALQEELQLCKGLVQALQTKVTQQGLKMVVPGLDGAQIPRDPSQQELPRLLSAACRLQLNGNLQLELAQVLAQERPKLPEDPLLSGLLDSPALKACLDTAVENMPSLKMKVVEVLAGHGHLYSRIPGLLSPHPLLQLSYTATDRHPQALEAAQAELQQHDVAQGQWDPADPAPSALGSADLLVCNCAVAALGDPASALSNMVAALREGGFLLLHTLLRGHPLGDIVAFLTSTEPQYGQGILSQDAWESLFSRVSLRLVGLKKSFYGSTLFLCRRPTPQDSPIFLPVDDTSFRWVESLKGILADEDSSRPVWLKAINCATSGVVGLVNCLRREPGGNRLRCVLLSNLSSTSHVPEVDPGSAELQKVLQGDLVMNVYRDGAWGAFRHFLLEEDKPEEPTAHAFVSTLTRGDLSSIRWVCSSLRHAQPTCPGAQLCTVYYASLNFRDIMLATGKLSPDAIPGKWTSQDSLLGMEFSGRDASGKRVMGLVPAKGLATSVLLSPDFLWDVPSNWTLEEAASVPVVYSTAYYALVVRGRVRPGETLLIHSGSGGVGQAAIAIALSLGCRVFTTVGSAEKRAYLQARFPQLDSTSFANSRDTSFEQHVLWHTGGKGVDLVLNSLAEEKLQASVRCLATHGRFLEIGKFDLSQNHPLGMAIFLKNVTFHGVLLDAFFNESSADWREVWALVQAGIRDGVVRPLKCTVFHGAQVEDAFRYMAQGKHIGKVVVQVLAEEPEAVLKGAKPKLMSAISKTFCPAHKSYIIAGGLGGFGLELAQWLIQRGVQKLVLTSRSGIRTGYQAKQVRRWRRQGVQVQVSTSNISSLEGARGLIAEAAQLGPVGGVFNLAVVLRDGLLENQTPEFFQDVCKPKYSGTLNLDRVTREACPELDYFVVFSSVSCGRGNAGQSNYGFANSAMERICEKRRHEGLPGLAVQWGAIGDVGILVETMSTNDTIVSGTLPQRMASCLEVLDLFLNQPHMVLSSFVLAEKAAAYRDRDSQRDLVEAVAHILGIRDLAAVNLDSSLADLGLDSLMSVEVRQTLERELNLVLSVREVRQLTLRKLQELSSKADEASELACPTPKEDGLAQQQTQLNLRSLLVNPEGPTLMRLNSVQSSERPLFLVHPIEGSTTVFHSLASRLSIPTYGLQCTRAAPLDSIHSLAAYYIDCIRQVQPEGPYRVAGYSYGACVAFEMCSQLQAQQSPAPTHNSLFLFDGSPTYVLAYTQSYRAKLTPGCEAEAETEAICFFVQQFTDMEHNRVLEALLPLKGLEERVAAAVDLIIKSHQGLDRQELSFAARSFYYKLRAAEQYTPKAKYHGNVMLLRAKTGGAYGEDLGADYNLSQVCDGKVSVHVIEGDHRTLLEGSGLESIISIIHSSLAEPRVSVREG
ADAM17 inh: inhibits human ADAM17; AID 720648; inhibition, % at 6.95 µM; P78536; recombinant ADAM17, EDANS/DABCYL FRET peptide cleavage; 370,000 compounds, 0.83% hits;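 active means inhibition above the mean of compounds lying between control limits plus 3 SD, set per campaign, cut at about 8.5% in these data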;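 further: 0% = DMSO-only wells as the low control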
KLK7 zymogen act: activates the human kallikrein-7 zymogen | AID 652039 | 370,000 compounds, 0.9% hits | purified proKLK7, EDANS-DABCYL substrate fluorescence; 100% is mature enzyme control, 0% vehicle | activation, % at 7 µM;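 active means activation above the mean of all tested compounds plus 3 SD, computed per campaign excluding outliers beyond control limits, cut at about 13% in these data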
ADAM10 inh: inhibits human ADAM10; O14672; recombinant ADAM10, EDANS/DABCYL FRET peptide cleavage, 3 h; inhibition, % at 7 µM; 370,000 compounds, 0.62% hits; AID 720582;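 active means inhibition above a per-campaign cutoff equal to the mean of compounds falling between control-based bounds plus 3 SD, cut at about 20% in these data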;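 further: 0% = DMSO wells while the 100% control is not disclosed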
GRIN3A LBD mod: modulators (binders) of human NR3A ligand-binding domain; NR3A LBD differential scanning fluorimetry, Tm shift; 0% = protein alone, 100% = glycine-bound protein; 340,000 compounds, 2.5% hits; AID 1259313; Tm shift relative to glycine control, % at 25 µM;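 active means melting temperature shift of at least 10% of the positive control shift, at one fixed dose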
An asterisk follows results filed as active. An excerpt weighted towards active compounds, which were near 4.6% of everything screened.

For COC(=O)CSc1nc(C2CC2)cc(C(F)(F)F)c1C#N the results were FAS-TE inh 24, ADAM17 inh -3, KLK7 zymogen act 5, ADAM10 inh -14 and GRIN3A LBD mod 18*.
For O=C(CSc1nnc(Nc2ccccc2)s1)Nc1cccc(S(=O)(=O)N2CCCCC2)c1 the results were FAS-TE inh 12, ADAM17 inh 5, KLK7 zymogen act 0, ADAM10 inh 3 and GRIN3A LBD mod 16*.
For Oc1cccc(C2c3[nH]c4ccccc4c3CCN2Cc2ccc3c(c2)CCO3)c1 (stereo unspecified) the results were FAS-TE inh 14, ADAM17 inh 0, KLK7 zymogen act 0, ADAM10 inh -6 and GRIN3A LBD mod 11*.
For COCCOc1ccc(C(F)(F)F)cc1NC(=O)COC(=O)C12CC3CC(CC(O)(C3)C1)C2 the results were FAS-TE inh 3, ADAM17 inh 2, KLK7 zymogen act 1, ADAM10 inh 8 and GRIN3A LBD mod 26*.
CC(C)(C)OC(=O)[C@H](Cc1ccccc1)NC(=O)c1nc[nH]c1C(=O)N[C@@H](CCCCN)C(=O)OC(C)(C)C was read as FAS-TE inh -11, ADAM17 inh 2, KLK7 zymogen act 0, ADAM10 inh 9 and GRIN3A LBD mod -1.
`CCCCNS(=O)(=O)c1ccc(NC(=O)C2c3ccccc3Oc3ccccc32)cc1` gave FAS-TE inh 4, ADAM17 inh -2, KLK7 zymogen act 0, ADAM10 inh -4 and GRIN3A LBD mod 19*.
Screening O=C(Nc1ccc(S(=O)(=O)N2CCCC2)cc1)c1ccc([N+](=O)[O-])cc1 returned FAS-TE inh 3, ADAM17 inh 2, KLK7 zymogen act 1, ADAM10 inh 1 and GRIN3A LBD mod 27*.
`C[C@H]1C2CC(OC(=O)Nc3ccc(C(F)(F)F)cc3)C(C2)[C@H]2CCCCN21` (stereo partly specified) gave ADAM17 inh 0, KLK7 zymogen act 0 and ADAM10 inh -1.
Screening O=C(CCSc1ccccc1)NCC1CCCO1 (stereo unspecified) returned FAS-TE inh -10, ADAM17 inh -3, KLK7 zymogen act 0, ADAM10 inh -2 and GRIN3A LBD mod 17*.
Screening COc1cc(NS(=O)(=O)N2CCCC2)cc(OC)c1OC returned FAS-TE inh 7, ADAM17 inh -1, KLK7 zymogen act -1, ADAM10 inh 7 and GRIN3A LBD mod 15*.
Screening O=C(N/N=C/c1cccs1)c1cc(-c2ccc(Cl)s2)[nH]n1 returned FAS-TE inh 0, ADAM17 inh 1, KLK7 zymogen act -2, ADAM10 inh 0 and GRIN3A LBD mod 33*.
CCCC1CCC2(CC1)CCC2OC(=S)Nc1cccc(I)c1 (stereo unspecified) was read as ADAM17 inh -2 and ADAM10 inh 7.
`CC1CCc2c(sc(/N=C/c3cccnc3)c2C(N)=O)C1` (stereo unspecified) gave FAS-TE inh 1, ADAM17 inh -5, KLK7 zymogen act 0, ADAM10 inh -11 and GRIN3A LBD mod 11*.
`O=C(CCCC1=NS(=O)(=O)c2ccccc2N1)N1CCN(c2ccccc2Cl)CC1` gave ADAM17 inh -1, KLK7 zymogen act 0 and ADAM10 inh 3.
C[C@H](CO)N1C[C@H](C)[C@H](CN(C)Cc2cccc(F)c2)Oc2ncc(C3=CCCC3)cc2C1=O was read as ADAM17 inh -4, KLK7 zymogen act 1 and ADAM10 inh -22.
Screening COC(=O)C1=C(C)N(Cc2ccccc2C(F)(F)F)C(=NCc2cccc(C(F)(F)F)c2)NC1c1cccc(Cl)c1 (stereo unspecified) returned ADAM17 inh 1, KLK7 zymogen act 0 and ADAM10 inh 1.
For O=C(/C=C/c1cccc([N+](=O)[O-])c1)OC1CCCCC1=O (stereo unspecified) the results were FAS-TE inh -2, ADAM17 inh -1, KLK7 zymogen act 0, ADAM10 inh -5 and GRIN3A LBD mod 12*.
O=C(OC12CCCN(C1)/C(=C/c1ccncc1)C2)c1ccc(Cl)cc1 (stereo unspecified) was read as ADAM17 inh 4, KLK7 zymogen act 0 and ADAM10 inh -2.
`COc1ccccc1/C=C/C(=O)Nc1cccc(C(C)=O)c1` gave FAS-TE inh 9, ADAM17 inh 0, KLK7 zymogen act 0, ADAM10 inh 9 and GRIN3A LBD mod 21*.
`Cc1ccc(-c2cc(C(=O)N/N=C/c3c[nH]c4ccccc34)n[nH]2)o1` gave FAS-TE inh 1, ADAM17 inh -1, KLK7 zymogen act 0, ADAM10 inh -1 and GRIN3A LBD mod 28*.
CNS(=O)(=O)c1cccc(C(=O)OCC(=O)c2ccc[nH]2)c1 was read as FAS-TE inh -5, ADAM17 inh -4, KLK7 zymogen act 0, ADAM10 inh -14 and GRIN3A LBD mod 39*.
For COc1ccc2c(c1)CNC2CS(=O)(=O)NCC(C)C (stereo unspecified) the results were ADAM17 inh -22, KLK7 zymogen act -3 and ADAM10 inh -79.
`CC(C)(C)c1ccc(C2=CC(c3ccccc3)n3ncnc3N2)cc1` (stereo unspecified) gave FAS-TE inh 4 and GRIN3A LBD mod -3.
Screening COC(=O)N1C[C@H](OCc2ccc3c(c2)OCO3)[C@H]2C[C@@H]1c1ccccc1O2 returned ADAM17 inh -2, KLK7 zymogen act 1 and ADAM10 inh -11.
C[C@@H](CO)N(CCc1cn(Cc2ccccc2)nn1)S(=O)(=O)c1ccccc1Br was read as ADAM17 inh -2, KLK7 zymogen act 0 and ADAM10 inh -2.
Screening CCCCCc1ccc(-c2cn(CCCOCc3ccccc3)nn2)cc1 returned FAS-TE inh 26, ADAM17 inh 2, KLK7 zymogen act 0, ADAM10 inh 2 and GRIN3A LBD mod -9.
Screening CCCCNC(=O)c1onc(CSc2ccc(OC)cc2)c1C(=O)O returned FAS-TE inh -3, ADAM17 inh -3, KLK7 zymogen act 1, ADAM10 inh 3 and GRIN3A LBD mod 12*.
For Cc1ccc(-c2nnc(SCC(=O)NN=Cc3c[nH]c4ccccc34)n2-c2ccccc2)cc1 the results were ADAM17 inh 6, KLK7 zymogen act 1 and ADAM10 inh 14.
`O=C(Nc1ccccc1)c1ccc2c(c1)OCCO2` gave FAS-TE inh -6, ADAM17 inh 0, KLK7 zymogen act 0, ADAM10 inh -2 and GRIN3A LBD mod -1.
For C=CCN(C(=O)[C@@H](CCCC)[C@@H](O)c1ccc(C(C)=O)cc1)c1ccccc1 the results were ADAM17 inh 0, KLK7 zymogen act 1 and ADAM10 inh 3.
CCOC(=O)Nc1c(Cl)n(C)c(=O)n(C)c1=O was read as FAS-TE inh -8, ADAM17 inh -1, KLK7 zymogen act 0, ADAM10 inh 3 and GRIN3A LBD mod 11*.
O=C(Nc1ccc(F)cc1)OCc1cn(Cc2ccc(F)cc2)nn1 was read as ADAM17 inh 8, KLK7 zymogen act 1 and ADAM10 inh 11.
Cc1ccc(C(=O)NCCc2c[nH]c3ccccc23)s1 was read as FAS-TE inh -2, ADAM17 inh -1, KLK7 zymogen act 1, ADAM10 inh 0 and GRIN3A LBD mod 27*.

Compound activity deposited in PubChem BioAssay by several laboratories.
